Source: PubChem
Shown are actives, neighbours in structure and some others; about 6% of the full set was active somewhere.
DRD3 antagonist – blocks the human D3 dopamine receptor; P35462; D3R cells, DiscoveRx beta-arrestin luminescence, antagonist mode; stronger effect = lower value; max response, negative = inhibition, %; 2.5% of 360,000 active; AID 652054; in the data active means max response below about -50%; inconclusive means no clear call, values can overlap the other calls; further: on the % scale 0 is the no-effect control and ±100 the full control effect
Target sequence (P35462 whole entry, looked up): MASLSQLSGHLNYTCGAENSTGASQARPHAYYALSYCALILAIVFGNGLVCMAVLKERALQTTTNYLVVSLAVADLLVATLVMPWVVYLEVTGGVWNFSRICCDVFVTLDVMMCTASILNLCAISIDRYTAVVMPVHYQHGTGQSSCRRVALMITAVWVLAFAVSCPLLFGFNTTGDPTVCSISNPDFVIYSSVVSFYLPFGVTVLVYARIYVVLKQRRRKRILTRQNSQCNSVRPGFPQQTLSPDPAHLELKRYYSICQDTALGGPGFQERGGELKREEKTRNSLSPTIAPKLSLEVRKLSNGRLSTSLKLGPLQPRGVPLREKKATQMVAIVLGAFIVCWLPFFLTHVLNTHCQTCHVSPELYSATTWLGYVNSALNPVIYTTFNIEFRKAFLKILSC
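Cells expressing the human receptor were seeded at 1500 cells/well, incubated overnight at 37 degrees C in 5% CO2, then exposed to library compounds with dopamine controls for 90 minutes at 37 degrees C before luminescent detection.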
D1 PAM – potentiators of human D1 dopamine receptor; P21728; HEK293 TREx D1 cells, calcium flux, dopamine EC20 potentiation; potentiation, % at 10 µM; 0.036% of 360,000 active; AID 504651; in the data active means potentiation above about 30%; further: 0% is about no effect
D1 ag – activates the human D1 dopamine receptor. P21728. HEK293 T-REx D1 cells, calcium flux, agonist mode. activation, % at 2 µM. 1% of 360,000 active. AID 504660; in the data active means activation above about 30%; further: 0% is about no effect
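Agonism was scored from calcium flux recorded over 180 s (1 read/s) after pintool compound addition, following a 10-cycle baseline. Cells were inducible force-coupled HEK293 TREx D1, plated overnight at 30 C and loaded with no-wash calcium dye.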
D1 antagonist – blocks dopamine activation of the human D1 receptor; P21728; HEK293 TREx D1 cells, calcium flux, dopamine EC80; stronger effect = lower value; activity change, negative = inhibition, % at 10 µM; 3.2% of 360,000 active; in the data active means activity change below about -30%; further: on the % scale 0 is the no-effect control and ±100 the full control effect
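HEK293 T-REx cells expressing inducible, force-coupled D1 receptor; no-wash Ca dye, 30–90 min RT. Cmpd → 180 s read at 1 Hz → EC80 DA → 180 s read.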
DRD3 agonist – agonists of human D3 dopamine receptor. D3R DiscoveRx beta-arrestin cells, luminescence, 90 min. max activation, %. P35462. AID 652048. 0.58% of 410,000 active; in the data active means max activation above about 30%; further: 0% is about no effect
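Agonist mode: compounds and dopamine controls were applied to plated cells for 90 min at 37 degrees C after an overnight attachment at 1500 cells/well. Luminescent read-out followed 30 - 60 minutes at room temperature with DiscoveRx detection reagent.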
Active calls of the source: *.

`Clc1cc2c(c(CSc3nc4ccccc4n4cccc34)c1)OCOC2` gave DRD3 antagonist -2, D1 PAM 3, D1 ag 2, D1 antagonist -47* and DRD3 agonist -3.
`Cc1ccc(-c2ccc(C3C(C#N)=C(N)Oc4n[nH]c(C)c43)o2)cc1` (configuration not stated) gave DRD3 antagonist -26, D1 PAM -12, D1 ag 14, D1 antagonist -48* and DRD3 agonist 0.
COc1cc(/C=C2\C(C)=C(C#N)c3nc(N)c(C#N)c(C)c32)ccc1OCC(=O)O was read as DRD3 antagonist 4, D1 PAM -4, D1 ag 4, D1 antagonist -57* and DRD3 agonist 1.
COc1cc(OC)c(NC(=O)CCc2nc(C3=CCN(Cc4cccc(Cl)c4)CC3)no2)cc1Cl was read as D1 PAM -2, D1 ag 0, D1 antagonist 5 and DRD3 agonist 1.
`CN1CCN(c2oc(COc3ccc(-c4ccccc4)cc3)nc2C#N)CC1` gave DRD3 antagonist -4, D1 PAM -10, D1 ag 21, D1 antagonist -35* and DRD3 agonist -32.
Screening Cc1cccc(CS(=O)(=O)Cc2ccc(C(=O)NCc3ccccc3)o2)c1 returned DRD3 antagonist 8, D1 PAM -3, D1 ag 6, D1 antagonist -20 and DRD3 agonist -3.
c1coc(-c2ccc3ncnc(NCc4cccs4)c3c2)c1 was read as D1 PAM 3, D1 ag 1 and D1 antagonist 4.
COc1cc(/C=N/O)ccc1Oc1ccc([N+](=O)[O-])cc1[N+](=O)[O-] was read as DRD3 antagonist -7, D1 PAM 6, D1 ag 2, D1 antagonist 8 and DRD3 agonist -6.
O=c1cc(-c2ccccc2Cl)oc2c(NS(=O)(=O)c3ccccc3C(F)(F)F)ccc(O)c12 was read as DRD3 antagonist 0, D1 PAM -7, D1 ag 2, D1 antagonist -30* and DRD3 agonist -13.
For Cc1ccc(Cc2nc3ccccc3nc2SCC(=O)NCc2ccccc2Cl)cc1 the results were D1 PAM -3, D1 ag 4, D1 antagonist -1 and DRD3 agonist 7.
`CCNc1ccc(C(=O)OCC(=O)NC(=O)NCC(C)C)cc1[N+](=O)[O-]` gave DRD3 antagonist 7, D1 PAM -2, D1 ag 1, D1 antagonist -16 and DRD3 agonist 4.
COc1ccc(-c2cc3nc(C)c(CCC(=O)Nc4ccccc4C(C)=O)c(C)n3n2)c(OC)c1 was read as D1 PAM -1, D1 ag 0, D1 antagonist -1 and DRD3 agonist 1.
Screening COC(=O)c1cc(NC(=O)Nc2cc(OC)ccc2OC)cc(C(=O)OC)c1 returned DRD3 antagonist -13, D1 PAM -4, D1 ag 1, D1 antagonist 2 and DRD3 agonist 0.
NC(=O)C1(N2CCCCC2)CCN(C(=O)Nc2ccc(Cl)c(Cl)c2)CC1 was read as D1 PAM 2, D1 ag 2, D1 antagonist -10 and DRD3 agonist -19.
O=C(NCCc1ccc(Cl)cc1)c1ccc(CSCc2ccccc2Cl)o1 was read as D1 PAM -2, D1 ag 31*, D1 antagonist -20 and DRD3 agonist -13.
`Cc1c(C(=O)N2CCN(S(C)(=O)=O)CC2)oc2ccccc12` gave DRD3 antagonist -22, D1 PAM -6, D1 ag 3, D1 antagonist -2 and DRD3 agonist -3.
CC(C)(C)CC(C)(C)NCC(O)COc1ccc2c(c1)CCC2 (configuration not stated) was read as DRD3 antagonist -63* and DRD3 agonist 3.
For CCN(CC)S(=O)(=O)c1ccc2c(c1)nc(CN(C)C(=O)c1cccc(Cl)c1)n2C the results were D1 PAM 0, D1 ag 0, D1 antagonist 4 and DRD3 agonist 5.
Cc1cccc(C)c1NC(=O)c1c[nH]c2ccccc12 was read as DRD3 antagonist 2, D1 PAM -11, D1 ag 0, D1 antagonist -48* and DRD3 agonist -7.
Screening O=C1c2ccccc2C(=O)N1Nc1ccccc1 returned DRD3 antagonist 2 and DRD3 agonist -7.
For CCn1c(C)c(C)c2cc(C(=O)NCC(C)c3ccccc3)ccc21 (configuration not stated) the results were D1 PAM -5, D1 ag 4, D1 antagonist 5 and DRD3 agonist -6.
`O=C(NCCCn1ccnc1)c1ccc2ccccc2c1` gave DRD3 antagonist 10, D1 PAM -7, D1 ag 3, D1 antagonist -37* and DRD3 agonist -3.
Screening CCCCC(=O)NNC(=S)NC(=O)CCC returned DRD3 antagonist -58*, D1 PAM -12, D1 ag 2, D1 antagonist -10 and DRD3 agonist 1.
C/C=C\C=C/C(=O)Nc1cccc(C2=NOC3(C2)C[C@@H](C(N)=O)N(C(=O)CCCCC)C3)c1 (some centres not stated) was read as DRD3 antagonist 46, D1 PAM 0, D1 ag 1, D1 antagonist 3 and DRD3 agonist 11.
For COc1ccc(-c2csc(C(C)(NC(C)=O)c3ccc(OC)cc3)n2)cc1 (configuration not stated) the results were DRD3 antagonist -51* and DRD3 agonist -10.
Screening Cc1ccc(C)c(N2CCN(c3nc4ccccc4n4nnnc34)CC2)c1 returned D1 PAM -1, D1 ag 12, D1 antagonist 5 and DRD3 agonist 1.
For COc1ccc(C(c2nnnn2C(C)(C)C)N2CCN(C/C=C/c3ccccc3)CC2)cc1 (configuration not stated) the results were DRD3 antagonist -67* and DRD3 agonist -14.
For O=C(C1CC(=O)N(C2CCCC2)C1)N1CCC(Cc2ccccc2)CC1 (configuration not stated) the results were DRD3 antagonist -15, D1 PAM -14, D1 ag 7, D1 antagonist -38* and DRD3 agonist -8.
`CCCCNC(=S)N1CCN(c2ccc(C(C)=O)cc2)CC1` gave DRD3 antagonist -4, D1 PAM -9, D1 ag 14, D1 antagonist -17 and DRD3 agonist -5.
For CC(C)C[C@@H]1NC(=O)[C@H](C(C)C)NC(=O)c2cc([N+](=O)[O-])cc(I)c2OCC[C@@H](C(N)=O)NC1=O the results were DRD3 antagonist -53*, D1 PAM 2, D1 ag -3, D1 antagonist -4 and DRD3 agonist -20.
For COc1cc(O)c(C(CCN2CCCCC2)c2ccc(N(C)C)cc2)c(OC)c1 (configuration not stated) the results were DRD3 antagonist -10, D1 PAM 0, D1 ag 10, D1 antagonist -34* and DRD3 agonist -17.
